Tgondii IFNg: T. gondii growth inhibition under IFN-gamma | Toxoplasma gondii growth in IFN-gamma-treated host cells; active compounds read low | activity change, negative = inhibition, % (no concentration beside the values) | 69,000 tested, 3.8% active; in the data active = activity change below about -70%, passing the limit was not always enough;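 note: host cells are HeLa cells infected with Toxoplasma gondii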
Large screens that a line does not name were inactive; ! = not active in a repeat. This excerpt belongs to a sample that is enriched for hits.

CN(Cc1n[nH]c2c1CCCCC2)C(=O)CC1COCCN1 (centres undefined)	none
Cc1ccc(NC(=O)C(=O)NCCc2csc(-c3ccc(Cl)cc3)n2)cc1C	none
Cc1nn(C)c(C)c1CCC(=O)NCc1nc(C2CCCCC2)no1	none
Cc1oc(-c2ccc(NC(=O)c3cccc(C#N)c3)cc2)nc1Cn1cccn1	none
CCS(=O)(=O)c1ccc(-c2ccc(C(N)=O)cc2)s1	none
CCCCCCCCNC[C@@H](O)[C@H](O)[C@@H](O)[C@@H](O)CO	none
CN1CCCC2(CCN(S(=O)(=O)c3cn(C)cn3)C2)C1 (centres undefined)	none
COc1cc(OC)c(NC(=O)N2CCC3(CC2)Nc2ccccc2-n2cccc23)cc1Cl	none
CCn1c(SCc2nc(-c3ccc(C)cc3)oc2C)nc2c(=O)[nH]cnc21	none
OCc1ccc(CN(Cc2ccncc2)Cc2ccc(F)cc2)o1	none
COc1ccc(C[C@H](NC(=O)[C@H](C)NC(=O)CN2CCOCC2)C(=O)N[C@@H](Cc2ccccc2)C(=O)[C@]2(C)CO2)cc1	Tgondii IFNg -74
Cc1cc(NC(=O)CCCC(=O)O)no1	none
O=C(N1CCCCC1)C12CC3CC(CC(C3)C1)C2	none
CC(C)CCN1C[C@@H]2CCN(C(=O)c3ccnnc3)CC[C@H]2S1(=O)=O	none
CS(=O)(=O)N1CCC(Cn2cc(C(=O)O)cn2)CC1	none
COC(=O)c1sc(C(C)(C)C)cc1NC(=O)c1nccnc1C(=O)O	none
CN1CCCN(Cc2cnc3c(-c4ccccc4)cnn3c2)CC1	none
CN(Cc1cccnc1)C1CCN(Cc2nccn2C)C(C(=O)O)C1 (centres undefined)	none
CC(C)c1ccc(NC(=O)C2CC(=O)N(CCc3c[nH]c4ccc(Cl)cc34)C2)cc1 (centres undefined)	none
O=C(c1ccccc1N1CCS(=O)(=O)CC1)N1CCC2(CCCO2)CC1	none
COc1ccc(-c2nc3c(s2)CN(S(=O)(=O)c2cc(OC)ccc2OC)CC3)cc1	Tgondii IFNg -120
Cc1ccccc1NC(=O)c1nnn(Cc2nc(-c3ccc(Cl)cc3)oc2C)c1C	none
Cc1ccc2c(c1)CCCN2CCn1c(=O)[nH]c2ccc(C)cc2c1=O	Tgondii IFNg -82
CC(C)n1cnc2c(N3CCCC3)nc(C3CCN(C(=O)c4ccco4)CC3)cc21	none
COc1ccc2[nH]cc(CCNc3ccc(S(=O)(=O)C4CCCCC4)nn3)c2c1	none
COC(=O)c1c(NC(=O)C(C)C)sc2c1C(C(=O)OC)CC2 (centres undefined)	Tgondii IFNg -94
COc1cccc(CNC(=O)c2c(O)c3cccnc3n(-c3cccc(F)c3)c2=O)c1	Tgondii IFNg -98
COC(=O)c1ccccc1NC(=O)COc1nc(C)nc2ccccc12	none
NC(=O)Cc1csc(NC(=O)C2CC(c3ccccc3Cl)=NO2)n1 (centres undefined)	none
COc1cc2c(cc1OC)C1c3ccccc3N(Cc3ccccc3)C(=O)N1CC2 (centres undefined)	none
CN1C(=O)CO[C@H]2CN(C(=O)NCc3cccnc3)C[C@@H]21	none
O=C(c1conc1-c1ccccc1)N1CC(c2cccnc2)C1	none
CC1(CCC#N)N=C(SCCC#N)N(c2ccccc2)C1=O (centres undefined)	Tgondii IFNg -74
COc1ccccc1OCC(=O)O	none
CCCS(=O)(=O)N1CCC2(CC1)CC(OCc1cccnc1)CO2 (centres undefined)	none
O=C(c1ccccc1)c1c(Cl)cc(C(F)(F)F)cc1Cl	none
COc1cc(C(=O)N(C)CCOc2ccccc2OC)c2ccccc2n1	Tgondii IFNg -93
Cc1nn(C(C)CC(=O)NC(c2ccc(F)cc2)c2nccn2C)c(C)c1Cl (centres undefined)	none
CC(=O)Nc1ccc(S(=O)(=O)Nc2nc3ccccc3nc2Nc2ccc(C)cc2)cc1	none
CCOc1cc(-c2nccn2-c2ccc(NC(C)=O)cc2)ccc1O	none
COc1ccc2c(c1)NC1(CCN(C(=O)Nc3cc(C)ccc3C)CC1)c1cccn1-2	none
COc1ccc(CN(C)C[C@@H]2OCCCC[C@@H](C)Oc3ccc(NC(=O)C4CCCCC4)cc3C(=O)N([C@H](C)CO)C[C@@H]2C)cc1	none
Cc1cccc(NC(=O)c2c(O)c3cccnc3n(-c3ccc(F)cc3)c2=O)c1	none
CCOc1ccc(-c2nc(Cn3nnc(C(=O)Nc4ccccc4)c3C)c(C)o2)cc1	none
CCCCN(C)C(=O)c1ccc(-c2nc(CN3CCN(c4ccccc4)CC3)c(C)o2)cc1	none
Cc1ccc2[nH]c3c(c2c1)CCOc1ccccc1-3	none
CCN1C(=O)N(Cc2cccc(OC)c2)C(=O)C12CCN(Cc1nc3ccccc3nc1C)CC2	none
Cc1ccc(S(=O)(=O)Nc2ccc(-c3nc4ccccc4[nH]3)cc2)cc1	Tgondii IFNg -81
O=C(NCCNC1CCC2(CCNCC2)CC1)c1ccc(F)cc1	none
C[C@@H]1CCCCO[C@H](CN(C)S(=O)(=O)c2ccc(Cl)cc2)[C@@H](C)CN([C@H](C)CO)C(=O)c2cc(NC(=O)Nc3ccc(C(F)(F)F)cc3)ccc2O1	none
Cc1ccc(-c2nc3c(s2)CN(S(=O)(=O)c2ccc(F)cc2F)CC3)cc1	Tgondii IFNg -88

High-throughput results as filed in PubChem.
